# HCV inh: inhibitors of hepatitis C virus infection; hit rate 3.4% among 340,000; Potency, µM (titrated, usually from 41.8 µM), inactives show top-dose activity change, negative = inhibition, actives largely listed as inhibitors; Huh7.5.1 HCVcc-Cre infection, luciferase reporter, 44 h; further: potency means the concentration at half of the fitted maximal effect; on the % scale 0 is the no-effect control and ±100 the full control effect
#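 Seed cells (1,000/well) for 4 h; treat with compound and infect with HCVcc-Cre, moi about 0.5. Incubate 44 h, then detect luciferase activity.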
# HCMV antiviral: blocks human cytomegalovirus replication | HFF cells, HCMV-luciferase reporter, 72 h; hits give low values | activity change, negative = inhibition, % at 57.5 µM | hit rate 4.5% among 410,000; in the data active means activity change below about -60%; inconclusive means no clear call, values can overlap the other calls; inactive means above about -39%; further: on the % scale 0 is the no-effect control and ±100 the full control effect
#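 Screen run at 2 compound doses on HFFs infected with reporter HCMV, MOI 1 PFU/cell. Luciferase activity from cell lysates at 72 h post infection gave inhibition relative to buffer-only and Salinomycin wells.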
# FMDV inh: antivirals against foot and mouth disease virus; FMDV antiviral cell-based qHTS; Potency, µM (highest dose often 57.9 µM), for the others: at the highest dose activity change, negative = inhibition, usual class: inhibitors; hit rate 1.2% among 410,000; AID 1159524; calls by dose curve; tested in HEK293T cells; further: read-out not given here; potency means the concentration at half of the fitted maximal effect; on the % scale 0 is the no-effect control and ±100 the full control effect; nearly all actives have a fitted effect of over 45% in size
# Vaccinia Venus: vaccinia inhibition (Venus reporter) | Vaccinia virus Venus reporter expression, fluorescence | Potency, µM (top dose mostly 36.5 µM), without a hit: at the top dose activity change, negative = inhibition, usual class: inhibitors | hit rate 0.46% among 330,000; calls by dose curve; tested in A549 cells; further: potency means the concentration at half of the fitted maximal effect; on the % scale 0 is the no-effect control and ±100 the full control effect; nearly all actives have a fitted effect of over 30% in size
# Vaccinia mCherry: inhibitors of vaccinia virus infection (mCherry reporter signal) | AID 720579 | Vaccinia virus mCherry reporter infection, fluorescence | Potency, µM (top dose mostly 36.5 µM), for the others: at the highest dose activity change, negative = inhibition, usual class: inhibitors | hit rate 0.63% among 310,000; calls by dose curve; tested in A549 cells; further: potency means the concentration at half of the fitted maximal effect; on the % scale 0 is the no-effect control and ±100 the full control effect; nearly all actives have a fitted effect of over 35% in size
# HCV confirm: confirmation of hepatitis C virus inhibitors; shares compounds with HCV inh; HCVcc-Cre infectious virus cell assay, luciferase, inhibition; Potency, µM (series often up to 41.8 µM), for the others: at the highest dose activity, negative = inhibition, actives largely listed as inhibitors; hit rate 78% among 640; AID 720575; further: potency means the concentration at half of the fitted maximal effect; nearly all actives have a fitted effect of over 80% in size
# HCV host tox: counter-screen for HCV inhibitors: host cell cytotoxicity | shares compounds with HCV inh | HCV host cell line cytotoxicity counterscreen | Potency, µM (series often up to 41.8 µM), for the others: at the highest dose activity change, negative = cytotoxicity, actives largely listed as inhibitors | hit rate 22% among 640 | AID 720576;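 further: potency means the concentration at half of the fitted maximal effect; 44 h compound exposure; on the % scale 0 is the no-effect control and ±100 the full control effect; nearly all actives have a fitted effect of over 55% in size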
# Numbers without * were called inactive; i = inactive; ? = inconclusive; . = no result given. Shown are actives, neighbours in structure and some others; about 7.3% of the full set was active somewhere. Unless noted, the call rests on the fitted dose curve; in most records, active means well fitted curve in the direction sought with a large enough effect; inconclusive means small, poorly fitted or top-dose-only effect, or another doubt; inactive means no such curve, though single readings can be large; an effect the other way counts as inactive or inconclusive.
SMILES,HCV inh,HCMV antiviral,FMDV inh,Vaccinia Venus,Vaccinia mCherry,HCV confirm,HCV host tox
Cc1ccc([C@@H]2CC(=O)[C@@H]3CN(S(=O)(=O)c4ccc(C)cc4)[C@H](c4ccccc4)C[C@@H]3N2S(=O)(=O)c2ccc(Cl)cc2)cc1,.,-18,-4%,-14%,i,.,.
CN(Cc1ccccc1F)c1ncnc2sccc12,?,?,0%,-10%,i,.,.
COc1ccc(CCNc2ccc(C(CC(N)=O)NC(=O)Cc3ccc(Br)cc3)cc2[N+](=O)[O-])cc1 (stereo unspecified),10%,3,0%,-9%,i,.,.
O=C(NCCOCCn1c(=O)oc2ccccc21)Nc1ccc(Cl)cc1,.,2,-23%,13%,25%,.,.
C=CCOc1c(Br)cc(CNCCCN2CCOCC2)cc1OC,?,38,-1%,.,.,.,.
O=C(c1ccc2c(=O)n(CCc3ccccc3)c(=O)[nH]c2c1)N1CCN(C(=O)c2ccco2)CC1,.,.,.,-17%,0%,.,.
CCOc1ccccc1NC(=O)NC1CCCc2ccccc21 (stereo unspecified),?,32,?,.,.,7.9µM*,31%
C/C(=N\NC(=O)C(C)n1nc(C)c([N+](=O)[O-])c1C)c1ccccc1O (stereo unspecified),2.5µM*,-101*,-14%,?,?,7.9µM*,?
O=C(Cn1cncn1)NCC1Cc2cc(-c3ccsc3)cc(Cl)c2O1 (stereo unspecified),.,.,3%,-13%,-14%,.,.
N#CCSc1ncnc2ccccc12,?,-25,?,.,.,.,.
Cc1c(Cl)cccc1NC(=O)c1ncn(-c2ccccc2)n1,.,36,46%,-9%,-16%,.,.
Cc1ccc(NC(=O)C2CCN(S(=O)(=O)c3cccc4nsnc34)CC2)cc1,.,-25,-29%,-13%,-20%,.,.
CC(C)Sc1nc2c(c(=O)[nH]c(=O)n2C)n1Cc1ccccc1,?,19,-23%,-6%,-24%,-26%,14%
CC1CC(C)CN(S(=O)(=O)c2ccc(C(=O)N(c3ccccn3)C3CCCCC3)cc2)C1 (stereo unspecified),-5%,-23,-19%,-14%,i,.,.
O=C(/C=C/c1ccco1)Nc1ccc(-c2nc3ccccc3[nH]2)cc1,2.8µM*,?,-7%,?,?,6.3µM*,?
CC(C)=CCC/C(C)=C/CNC(=O)C[C@H]1C[C@H](C(=O)N2CCCCC2)[C@@]2(C)c3[nH]c4cc(CCC(=O)N(C)C)ccc4c3CCN2C1=O,7.9µM*,.,0%,?,-21%,25µM*,?
Oc1ccc(C[C@H]2CNC(=S)N2CC2CCCN2C[C@H](Cc2ccc(O)cc2)N2C[C@H](Cc3ccccc3)N(CC3CCCCC3)C2=S)cc1 (stereo partly specified),2.5µM*,?,-28%,?,-30%,8.9µM*,-19%
O=C(NC(Nc1nc2ccc([N+](=O)[O-])cc2s1)(C(F)(F)F)C(F)(F)F)c1cccnc1,4.5µM*,-102*,2.8µM*,.,.,2.5µM*,7µM*
C/C(=N\NC(=O)C1COc2ccccc2O1)c1ccccn1 (stereo unspecified),4.5µM*,-102*,-3%,?,4.5µM*,11µM*,?
C(=C\c1c[nH]c2ccccc12)/c1ccc2ccccc2n1,.,.,.,-10%,?,.,.
COCCCNc1ncnc2c1sc1nc(-c3ccco3)c3c(c12)CC(C)(C)OC3,?,57,-30%,-11%,-13%,.,.
COc1ccc(Cl)cc1NC(=O)CN1C(=O)COc2ccc(S(=O)(=O)NC3CCCC3)cc21,.,2,1%,6%,-9%,.,.
COc1ccc(-c2nsc3c(N4CCN(S(=O)(=O)c5ccccc5F)CC4)ncnc23)cc1,-1%,-12,.,-5%,-10%,.,.
COc1cc(OC)c(OC)cc1C=O,11%,?,-12%,-6%,i,.,.
